# Measured values published in PubChem BioAssay AID1851 (National Center for Advancing Translational Sciences (NCATS), 2009).
# Where “and” joins values, the source holds several entries; their conditions need not be identical. Equal values may be shown once. About 4,000 (25%) of roughly 16,000 compounds were called active. Inconclusive results (about 26%) are left out. The call rests on the fitted dose curve; in most records, active means well fitted curve in the direction sought with a large enough effect; inconclusive means small, poorly fitted or top-dose-only effect, or effect the other way; inactive means no such curve, though single readings can be large or run the other way. These entries were drawn from the full list.
# Target: Cytochrome P450 2C9 (Homo sapiens) (UniProt P11712)
# Assay: Cytochrome panel assay with activity outcomes
# Conditions: recombinant CYP, pro-luciferin dealkylation, luminescence, p450-cyp2c9; series mostly up to 57.1 µM
# On the % scale 0 is the no-effect control and ±100 the full control effect.
# Cytochrome P450 2C9 (Homo sapiens), sequence (P11712 whole entry, looked up): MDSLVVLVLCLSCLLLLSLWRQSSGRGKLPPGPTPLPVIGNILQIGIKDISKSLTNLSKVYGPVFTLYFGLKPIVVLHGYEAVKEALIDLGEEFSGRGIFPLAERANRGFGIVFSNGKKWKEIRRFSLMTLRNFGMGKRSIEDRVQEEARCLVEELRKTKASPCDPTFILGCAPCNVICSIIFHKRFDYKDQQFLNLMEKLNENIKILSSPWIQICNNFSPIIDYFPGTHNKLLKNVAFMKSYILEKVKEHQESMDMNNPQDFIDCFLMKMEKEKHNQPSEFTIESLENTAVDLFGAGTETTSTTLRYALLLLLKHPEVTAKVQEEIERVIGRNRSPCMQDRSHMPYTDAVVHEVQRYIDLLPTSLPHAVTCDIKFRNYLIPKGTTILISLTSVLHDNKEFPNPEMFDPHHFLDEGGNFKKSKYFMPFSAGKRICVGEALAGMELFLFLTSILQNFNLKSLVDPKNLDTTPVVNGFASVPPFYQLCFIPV
SMILES,"activity, negative = inhibition",AC50
C/C(=N\NC(N)=S)c1ccc[nH]1,-7.98% [at 11.4 µM] (inactive),
COc1cc(OC)c2c(c1)C(=O)c1cc(OC)cc(OC)c1C2=O,,inactive
O=C(Nc1ccc(Br)cc1)c1ccc(CSC2=NCCS2)cc1,,7.08 µM (active)
O=c1c(-c2cccs2)nc2cncnc2n1Cc1ccccc1,,1.26 µM (active)
O=C(O)C[C@H](Cc1ccccc1)C(=O)O,-7.58% [at 11.4 µM] (inactive),
O=C1C2=C(Nc3cc([N+](=O)[O-])ccc3N2)O[C@@H]1c1c[nH]c2ccc(COc3ccccc3)cc12,-16.4% [at 11.4 µM] (inactive),
CC(C)(C)c1ccc(O)c(CN(Cc2c(O)ccc3ccccc23)C2CCCCC2)c1,-19% [at 11.4 µM] (inactive),
CN(C)CCNC(=O)c1cc(Br)ccc1Cl,,inactive
COC(=O)c1sc2ccccc2c1-n1cccc1C(=O)C(=O)Nc1ccc(Cl)cc1,,0.1 µM (active)
COc1ccccc1-c1cncnc1-n1ccnc1,-14.3% [at 2.29 µM] (inactive),
CC(C)CO[C@H](c1ccc2c(c1)OCO2)[C@H](C)Br,,2 µM (active)
OC[C@@H]1O[C@@H](n2cnc3c(NC4CCCC4)ncnc32)[C@@H](O)[C@H]1O,,inactive
O[C@@H](C1=C/C(=C\c2ccncc2)c2ccccc21)c1ccncc1,,0.1 µM (active)
CCCC[C@@H]1C[C@H]1C(NC(=O)Cc1ccccc1)c1ccc(-c2ccccc2)cc1 (some centres undefined),,inactive
C(=Nc1cnc2ccccc2c1)c1ccc2ccccc2n1,3.29% [at 11.4 µM] (inactive),
C/C(CCN1CCc2nc(-c3ccccc3)c(-c3ccccc3)cc2C1)=N\OC[C@@H](O)COCc1ccco1,-7.86% [at 11.4 µM] (inactive),
Cn1c(CC(=O)Nc2ccc(Cl)c(Cl)c2)nnc1SCC(=O)N1CCN(c2ccccc2)CC1,,5.62 µM (active)
COCCCNC(=O)CN(c1ccc(OC)cc1)S(=O)(=O)c1ccc(NC(C)=O)cc1,,11.2 µM (active)
COc1ccccc1CNc1ccnc(-c2ccccc2OC)n1,-5.44% [at 2.29 µM] (inactive),
CC(=O)NCCNc1ncnc2ccc(-c3c(C)noc3C)cc12,27.1% [at 2.29 µM] (inactive),
O=C(c1cccc(F)c1)N1CCC[C@@]2(CCN(C(c3ccccc3)c3ccccc3)C2)C1,,inactive
O=c1[nH]ncn2cccc12,,inactive
N#Cc1cccc(-c2nc(Nc3ccccc3)c3ccccc3n2)c1,-3.27% [at 2.29 µM] (inactive),

SMILES,"activity, negative = inhibition",AC50
Cc1cc(OCCNCCO)cc(C)c1Cl,,inactive
COC(=O)C1=C(C)C(c2ccc(OC)cc2)NC(=S)N1 (centres undefined),,15.8 µM (active)
CN(C)c1ccc(-c2ccc3ncnc(NC4CC4)c3c2)cc1,4.64% [at 2.29 µM] (inactive),
CSc1n[nH]c(-c2sccc2OCc2ccc(C)cc2)n1,,5.01 µM (active)
COc1ccc(-c2nc3cnc(N4CCNCC4)nc3n(C3CC3)c2=O)cc1,,7.94 µM (active)
Cn1cnc([N+](=O)[O-])c1SCC(=O)O,4.52% [at 11.4 µM] (inactive),
Cc1ccc(CNCC(O)(c2ccc(F)cc2)c2ccc(F)cc2)cc1,,25.1 µM (active)
C/C(CCC(=O)OC[C@@H]1O[C@H](C#Cc2ccccc2)C=C[C@@H]1Oc1ccc(C)cc1)=N/OC[C@@H](C)[C@H](OCc1ccccc1)C(C)C,12.5% [at 11.4 µM] (inactive),
Cc1ccc(-n2c(-c3cc(C)n(C)n3)n[nH]c2=S)cc1,,inactive
CCOc1ccc2[nH]c(=O)c(CN(CCc3ccccc3)C(=O)N3CCOCC3)cc2c1,,7.08 µM (active)
COc1ccccc1N1CCN(CCN(C(=O)C2CCCCC2)c2ccccn2)CC1,,inactive
O=[N+]([O-])c1ccc(Nc2nc3ccccc3s2)cc1,,1.26 µM (active)
Cc1cccc(OCCn2c(S(=O)(=O)O)nc3ccccc32)c1,,5.62 µM (active)
Clc1ccc(CSc2ncnc3c2ncn3[C@@H]2CCCCO2)cc1,-17.8% [at 11.4 µM] (inactive),
Cc1sc(=NC(=O)c2ccco2)n(C)c1-c1ccccc1,,1.12 µM (active)
COc1ccc(C(=O)C(OC(=O)CNC(=O)c2ccco2)c2ccccc2)cc1 (centres undefined),,20 µM (active)
COc1ccccc1CNc1nc(-c2cccnc2)nc2ccccc12,,1 µM (active)
O=S(=O)(O)[C@@H](CO)c1ccccc1 (tested in a mixture with another compound),-2.54% [at 11.4 µM] (inactive),
CC1CCN(CC[C@H]2CCCN2S(=O)(=O)c2cccc(O)c2)CC1,,inactive
Cc1ccc(S(=O)(=O)N[C@H](CO)C(=O)O)cc1,-14.1% [at 11.4 µM] (inactive),
CCOC(=O)c1ccc(N/C(=N\S(=O)(=O)c2ccccc2C)c2ccccc2)cc1,,3.98 µM (active)
Cc1cc(N2C(=O)C(O)=C(C(=O)c3ccco3)C2c2ccc(O)cc2)no1 (centres undefined),,11.2 µM (active)
Cc1cc(C)cc(C(=O)N(NC(=O)Nc2ccc(Cl)cc2)C(C)(C)C)c1,,5.01 µM (active)

SMILES,"activity, negative = inhibition",AC50
CCC[C@H](Sc1nc(N)nc2nc[nH]c12)C(=O)O,-1.85% [at 11.4 µM] (inactive),
CCN(C(=O)Cn1c(=O)oc2ccccc21)c1cccc(C(F)(F)F)c1,,inactive
CCCCN(c1ccccc1)c1ncnc2c1cnn2C,1.33% [at 11.4 µM] (inactive),
CC(=O)OC[C@@H]1O[C@@H](O/N=C2/C[C@@H](O)[C@@H](O)[C@@H]3[C@@H]4C(=O)N(C5CCCCC5)C(=O)[C@H]4CC[C@H]23)[C@H](OC(C)=O)[C@H](OC(C)=O)[C@@H]1OC(C)=O,9.42% [at 11.4 µM] (inactive),
Nc1ncnc2c1ncn2[C@H]1O[C@@H](C(=O)O)[C@@H](O)[C@H]1O,20% [at 11.4 µM] (inactive),
COC(=O)N1CCC2(CC1)CN(c1ccccn1)C2,,inactive
CCOC(=O)C1CCN(Cc2cnc(Oc3ccc(OC)cc3)s2)CC1,,10 µM (active)
CCOC(=O)c1c(O)[nH]c(=O)c(CC)c1C,4.97% [at 11.4 µM] (inactive),
CCN(CC)C(=O)C1=C(C)NC(=S)NC1c1cn(-c2ccccc2)nc1-c1ccc(Cl)cc1 (centres undefined),,inactive
C#CCCCO/N=C1/C[C@@H](O)[C@@H](O)[C@@H]2[C@@H]3C(=O)N(C4CCCCC4)C(=O)[C@H]3CC[C@H]12,6.11% [at 11.4 µM] (inactive),
Cc1cc(=O)[nH]c2c1c(C)nn2C1CCOC(C)(C)C1 (centres undefined),,inactive
CC(C)Cn1c(N)c(C(=O)CSc2ccc3c(c2)OCCO3)c(=O)n(C)c1=O,,3.55 µM (active)
CN(C(=S)Nc1ccccc1F)C1(c2ccccc2Cl)CCCCC1=O (centres undefined),,17.8 µM (active)
O=C(O)CCCSc1ccccc1,14.8% [at 11.4 µM] (inactive),
COCCn1c(=O)c(-c2cn(C)c3ccccc23)nc2cnc(Oc3ccccc3)nc21,,inactive
CCOC(=O)C1=C(C)NC(C)=C(C(=O)OC)[C@H]1c1cccc([N+](=O)[O-])c1,,0.158 µM (active)
CCOC(=O)N/N=C1/C[C@@H](O)[C@@H](O)[C@@H]2[C@@H]3C(=O)N(Cc4ccccc4)C(=O)[C@H]3CC[C@H]12,-12.9% [at 11.4 µM] (inactive),
COc1ncc2nc(C)c(=O)n(-c3ccccc3)c2n1,,inactive
c1ccc2c3c([nH]c2c1)[C@@H]1[C@H]2CC[C@H]([C@H]4CCCN[C@H]42)N1CC3,,inactive
COc1ccc(-n2c(C)nn(C)c2=O)cc1,,inactive
CCCc1ncc(C[n+]2ccccc2C)c(N)n1,,inactive
Clc1ccc(C2=C3CCCCn4c(-c5ccccc5)c[n+](c43)C2)cc1,,inactive
CS(=O)(=O)Nc1cccc(-c2nc(N3CCOCC3)c3ccccc3n2)c1,-0.621% [at 2.29 µM] (inactive),

SMILES,"activity, negative = inhibition",AC50
O=C1[C@H]2[C@H]3[C@H](O)[C@H](O)C/C(=N/OCc4ccccc4)[C@@H]3CC[C@@H]2C(=O)N1Cc1ccc2c(c1)OCO2,-27.6% [at 11.4 µM] (inactive),
Cn1cc(-c2nc3cnc(Oc4ccccc4)nc3n(CCC#N)c2=O)c2ccccc21,,inactive
O=C(NCc1ccco1)Nc1cccs1,,11.2 µM (active)
CNc1cc(CSC)nc(SCc2ccc(Cl)c(Cl)c2)n1,,8.91 µM (active)
C=C[C@@]1(C)CC(=O)[C@@]2(O)[C@@]3(C)[C@H](O)CCC(C)(C)[C@@H]3[C@H](O)[C@H](OC(C)=O)[C@]2(C)O1,,inactive
O=S(=O)(N/N=C/c1ccc2c(c1)OCCO2)c1ccc(Cl)cc1,,1.41 µM (active)
O=C(O)/C=C(/C(=O)O)[C@]12CCN3CC4=CCO[C@@H]5CC(=O)N[C@@H]1[C@H]5[C@H]4C[C@H]32,-2.53% [at 11.4 µM] (inactive),
CCCCCN(CCCCC)C(=O)[C@H](CCC(=O)O)NC(=O)c1ccc(Cl)c(Cl)c1,,3.98 µM (active) and 1 µM (active)
CN(C)Cc1ccccc1-c1ccc2ncnc(NCc3ccccc3)c2c1,-7.5% [at 2.29 µM] (inactive),
Cc1ccc(S(=O)(=O)NC(=O)OC23COCN2COC3)cc1,-0.0498% [at 11.4 µM] (inactive),
Cc1n[nH]c(=S)n1/N=C/c1ccc(Br)o1,,inactive
Cc1ccc(OCCCN2C(=O)C(=O)c3cccc(C)c32)cc1,,8.91 µM (active)
N#CCCn1c(=O)c(-c2cccc(C#N)c2)nc2cnc(N3CCOCC3)nc21,,inactive
CN(C)C(=O)c1ccc(-c2nc(NCc3ccccc3)c3ccccc3n2)cc1,-4.46% [at 2.29 µM] (inactive),
O=C(c1cnccn1)N1CCC[C@@]2(CCN(c3ccccn3)C2)C1,,inactive
c1ccc(CN2CC[C@@H](CNc3ncnc4ccccc34)C2)cc1,22.2% [at 11.4 µM] (inactive),
COc1ccc(CNc2ccnc(-c3ccc(C(=O)N(C)C)cc3)n2)c(OC)c1,-2.88% [at 2.29 µM] (inactive),
CCOC(=O)c1c(NC(=O)c2ccc(N3CCOCC3)c([N+](=O)[O-])c2)sc(C)c1C,,inactive
c1cc(CNCCCN2CCOCC2)ccn1,,inactive
CCNc1ncc2nc(-c3ccc(F)cc3)c(=O)n(CCOC)c2n1,,inactive
